# PubChem BioAssay (NCATS)
# Records with an inconclusive call do not appear. Where a call stands in place of a potency, no number is given. Active and inactive are the calls of the source. Calls come from the whole dose curve; as a rule, active = well fitted curve in the direction sought with a large enough effect; inconclusive = small, poorly fitted or top-dose-only effect, or another doubt; inactive = no such curve, though single readings can be large; an effect the other way counts as inactive or inconclusive.
# Legend:
# [1] = target: N-terminal Xaa-Pro-Lys N-methyltransferase 1 (Homo sapiens) (UniProt Q9BV86); experiment: qHTS Assay for Inhibitors of N-terminal methyltransferase 1 (NTMT1): LOPAC validation of the NTMT1 SAHH-coupled ThioGlo3 Assay (AID 1347143);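 note: SAH from peptide methylation measured as thiol fluorescence via SAHH coupling and ThioGlo3; nearly all actives have a fitted effect of over 70% in size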; note: potency is the fitted concentration of half-maximal effect
# In short: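 In this qHTS pilot against the LOPAC set, 125nM NTMT1 met compounds tested at multiple concentrations, and fluorescence was normalized to background.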
# Furin (Homo sapiens) = Furin (Homo sapiens) (UniProt P09958); experiment: Furin counterscreen qHTS for Zika virus inhibitors (AID 1347149); note: nearly all actives have a fitted effect of over 70% in size; note: potency is the fitted concentration of half-maximal effect
# In short: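 Counterscreen measures cleavage of 2 microM BOC-RVRR-AMC, below its ~15 microM Km, by 5 nM full-length human furin at pH 7.0 after a 15-min compound preincubation. Inhibition derives from the 15-min fluorescence increase at 37C.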
# [2] = qHTS of pediatric cancer cell lines to identify multiple opportunities for drug repurposing: Confirmatory screen for DAOY cells (AID 1347114); note: nearly all actives have a fitted effect of over 65% in size; note: potency is the fitted concentration of half-maximal effect
# In short: (§1)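 Viability measured as metabolically active cells via CellTiter-Glo luminescence following 48 hours of compound exposure, 11-point dilutions in confirmatory testing. 500-1,000 cells/well plated 5 hours before dosing; controls were DMSO and 2.3 µM bortezomib.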
# [3] = qHTS of pediatric cancer cell lines to identify multiple opportunities for drug repurposing: Confirmatory screen for NB-EBc1 cells (AID 1347115);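 note: cells exposed to compound for 48 h before the viability read; nearly all actives have a fitted effect of over 45% in size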; note: potency is the fitted concentration of half-maximal effect
# In short: (§2)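 Cells (500-1,000/well) in growth media were settled 5 h at 37 degrees C, then given compounds for 48 h. Viability was read as CellTiter-Glo luminescence. Primary runs used MIPE at 11 points (0.78 nM-46 µM) and NPC at 8 points (0.59 nM-46 µM); follow-ups used 11 points.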
# [4] = qHTS of pediatric cancer cell lines to identify multiple opportunities for drug repurposing: Confirmatory screen for SJ-GBM2 cells (AID 1347116); note: nearly all actives have a fitted effect of over 60% in size; note: potency is the fitted concentration of half-maximal effect
# In short: as §1
# [5] = qHTS of pediatric cancer cell lines to identify multiple opportunities for drug repurposing: Confirmatory screen for control Hh wild type fibroblast cells (AID 1347121); note: nearly all actives have a fitted effect of over 70% in size
# In short: as §2
# [6] = qHTS of pediatric cancer cell lines to identify multiple opportunities for drug repurposing: Confirmatory screen for Rh41 cells (AID 1347123);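 note: 48 h compound exposure; nearly all actives have a fitted effect of over 60% in size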; note: potency is the fitted concentration of half-maximal effect
# In short: as §2
# [7] = system: Zika virus NS2B-NS3 protease (unlinked); experiment: Optimization of GU AMC qHTS for Zika virus inhibitors: Unlinked NS2B-NS3 protease assay (AID 1347151); note: nearly all actives have a fitted effect of over 80% in size; note: potency is the fitted concentration of half-maximal effect
# In short: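 Noncovalent complex of NS2B hydrophilic domain and NS3 protease domain, 25 nM final, in 10 mM Tris-HCl pH 8.0, 0.01% Tween 20. AMC fluorescence change over 15 min at room temperature was fitted to a 4-parameter Hill equation.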
# [8] = qHTS of pediatric cancer cell lines to identify multiple opportunities for drug repurposing: Confirmatory screen for LAN-5 cells (AID 1347113); note: nearly all actives have a fitted effect of over 65% in size; note: potency is the fitted concentration of half-maximal effect
# In short: as §2
# [9] = qHTS of pediatric cancer cell lines to identify multiple opportunities for drug repurposing: Confirmatory screen for Saos-2 cells (AID 1347127); note: nearly all actives have a fitted effect of over 60% in size; note: potency is the fitted concentration of half-maximal effect
# In short: as §2
# [10] = qHTS of pediatric cancer cell lines to identify multiple opportunities for drug repurposing: Confirmatory screen for SK-N-SH cells (AID 1347129);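 note: cells exposed to compound for 48 h before viability read; nearly all actives have a fitted effect of over 60% in size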
# In short: as §2
# [11] = qHTS of pediatric cancer cell lines to identify multiple opportunities for drug repurposing: Confirmatory screen for BT-12 cells (AID 1347112); note: nearly all actives have a fitted effect of over 55% in size; note: potency is the fitted concentration of half-maximal effect
# In short: as §2
# [12] = qHTS of pediatric cancer cell lines to identify multiple opportunities for drug repurposing: Confirmatory screen for MG 63 (6-TG R) cells (AID 1347119); note: nearly all actives have a fitted effect of over 55% in size; note: potency is the fitted concentration of half-maximal effect
# In short: as §2
# [13] = qHTS of pediatric cancer cell lines to identify multiple opportunities for drug repurposing: Confirmatory screen for RD cells (AID 1347124);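 note: cells exposed to compound for 48 h before viability readout; nearly all actives have a fitted effect of over 65% in size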; note: potency is the fitted concentration of half-maximal effect
# In short: as §2
# [14] = qHTS of pediatric cancer cell lines to identify multiple opportunities for drug repurposing: Confirmatory screen for Rh18 cells (AID 1347125); note: nearly all actives have a fitted effect of over 55% in size
# In short: as §2
# [15] = qHTS of pediatric cancer cell lines to identify multiple opportunities for drug repurposing: Confirmatory screen for Rh30 cells (AID 1347126); note: nearly all actives have a fitted effect of over 55% in size
# In short: as §2
# [16] = qHTS of pediatric cancer cell lines to identify multiple opportunities for drug repurposing: Confirmatory screen for BT-37 cells (AID 1347117); note: nearly all actives have a fitted effect of over 55% in size; note: potency is the fitted concentration of half-maximal effect
# In short: as §2
# [17] = qHTS of pediatric cancer cell lines to identify multiple opportunities for drug repurposing: Confirmatory screen for OHS-50 cells (AID 1347128)
# In short: as §2
# Sequence of N-terminal Xaa-Pro-Lys N-methyltransferase 1 (Homo sapiens) (Q9BV86 whole entry, looked up): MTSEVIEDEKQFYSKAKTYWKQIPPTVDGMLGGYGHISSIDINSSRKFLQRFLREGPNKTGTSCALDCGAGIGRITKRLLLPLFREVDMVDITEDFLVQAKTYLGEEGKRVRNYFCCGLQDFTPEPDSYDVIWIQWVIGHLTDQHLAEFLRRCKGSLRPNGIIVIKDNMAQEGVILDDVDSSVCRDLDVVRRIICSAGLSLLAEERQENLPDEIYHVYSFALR
# Sequence of Furin (Homo sapiens) (P09958 whole entry, looked up): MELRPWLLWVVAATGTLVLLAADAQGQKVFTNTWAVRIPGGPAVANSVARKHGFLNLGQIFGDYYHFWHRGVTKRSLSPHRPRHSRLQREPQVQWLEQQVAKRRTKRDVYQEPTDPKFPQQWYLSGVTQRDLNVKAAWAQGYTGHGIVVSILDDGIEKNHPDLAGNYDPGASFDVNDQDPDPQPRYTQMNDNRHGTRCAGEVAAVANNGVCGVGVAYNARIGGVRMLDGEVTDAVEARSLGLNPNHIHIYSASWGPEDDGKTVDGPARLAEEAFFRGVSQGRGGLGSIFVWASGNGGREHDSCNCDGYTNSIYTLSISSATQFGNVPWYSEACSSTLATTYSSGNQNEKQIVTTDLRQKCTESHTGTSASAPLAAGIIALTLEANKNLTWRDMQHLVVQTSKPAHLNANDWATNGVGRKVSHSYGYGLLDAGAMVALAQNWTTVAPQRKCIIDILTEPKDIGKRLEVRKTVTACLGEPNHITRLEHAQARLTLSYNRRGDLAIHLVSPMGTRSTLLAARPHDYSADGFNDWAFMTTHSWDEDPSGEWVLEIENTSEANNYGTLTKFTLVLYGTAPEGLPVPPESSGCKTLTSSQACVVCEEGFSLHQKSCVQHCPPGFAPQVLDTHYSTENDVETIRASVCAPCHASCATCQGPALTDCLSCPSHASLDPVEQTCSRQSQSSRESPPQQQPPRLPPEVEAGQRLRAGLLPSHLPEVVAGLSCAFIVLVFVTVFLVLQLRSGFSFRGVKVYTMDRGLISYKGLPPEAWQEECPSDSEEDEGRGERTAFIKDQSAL
smiles,measurement,setting,value
Cc1ccccc1N1C(=O)c2cc(S(N)(=O)=O)c(Cl)cc2NC1C (stereo not given),Potency,[1],79.4 µM (active)
same,Potency,Furin (Homo sapiens),27 µM (active)
CN(C)CCCN1c2ccccc2CCc2ccc(Cl)cc21,Potency,[2],20.8 µM (active)
same,Potency,[3],inactive
same,Potency,[4],inactive
same,Potency,[5],inactive
same,Potency,[6],10.4 µM (active)
same,Potency,[7],inactive
O=c1c(O)c(-c2ccc(O)c(O)c2)oc2cc(O)cc(O)c12,Potency,[1],35.5 µM (active)
same,Potency,Furin (Homo sapiens),inactive
same,Potency,[7],2.12 µM (active)
CC(C)C(=O)Nc1ccc([N+](=O)[O-])c(C(F)(F)F)c1,Potency,[8],inactive
same,Potency,[2],16.5 µM (active)
same,Potency,[3],inactive
same,Potency,[5],inactive
same,Potency,[9],inactive
same,Potency,[10],inactive
same,Potency,[7],inactive
CC#C[C@]1(O)CC[C@H]2[C@@H]3CCC4=CC(=O)CCC4=C3[C@@H](c3ccc(N(C)C)cc3)C[C@@]21C,Potency,[11],inactive
same,Potency,[3],inactive
same,Potency,[4],inactive
same,Potency,[12],inactive
same,Potency,[5],inactive
same,Potency,[6],23.3 µM (active)
same,Potency,[13],inactive
same,Potency,[1],11.2 µM (active)
same,Potency,[7],inactive
CC(CCc1ccc(O)cc1)NCCc1ccc(O)c(O)c1 (stereo not given),Potency,[8],inactive
same,Potency,[2],inactive
same,Potency,[3],5.85 µM (active)
same,Potency,[12],inactive
same,Potency,[5],inactive
same,Potency,[6],inactive
same,Potency,[13],inactive
same,Potency,[14],inactive
same,Potency,[15],inactive
same,Potency,[10],inactive
same,Potency,[7],inactive
Clc1ccccc1C(c1ccccc1)(c1ccccc1)n1ccnc1,Potency,[1],inactive
CC(C)Cc1ccc(C(C)C(=O)O)cc1 (stereo not given),Potency,[11],inactive
same,Potency,[2],3.69 µM (active)
same,Potency,[3],inactive
same,Potency,[4],1.31 µM (active)
same,Potency,[16],inactive
same,Potency,[12],inactive
same,Potency,[5],inactive
same,Potency,[6],4.65 µM (active)
same,Potency,[13],1.31 µM (active)
same,Potency,[14],inactive
same,Potency,[15],inactive
same,Potency,[17],inactive
same,Potency,[10],inactive
same,Potency,[1],inactive
same,Potency,[7],inactive
COc1cc2c(c(OC)c1OC)-c1ccc(OC)c(=O)cc1[C@@H](NC(C)=O)CC2,Potency,[11],0.0631 µM (active)
same,Potency,[8],0.0891 µM (active)
same,Potency,[2],0.02 µM (active)
same,Potency,[16],0.0562 µM (active)
same,Potency,[12],0.1 µM (active)
same,Potency,[5],inactive
same,Potency,[13],0.0708 µM (active)
same,Potency,[14],inactive
same,Potency,[9],0.0447 µM (active)
same,Potency,[10],inactive
same,Potency,[7],inactive
